Test results: PubChem BioAssay

What follows are compounds tested on Fibrinogen (Alexa647-labelled) (assay: fibrinogen binders on compound microarrays, profiling panel, artefact control for SMM control-protein annotation, biochemical, small-molecule microarray, 635/667 nm fluorescence (AID 1131;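 also: z-score merges 667 nm fluorescence with per-spot signal-to-noise over triplicate slides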)). Conditions: fibrinogen-A647 binding fluorescence, higher = more signal.

With `COCCCNC(=O)[C@]1(Cc2ccccc2)N=C(c2ccc(OCCCO)cc2)O[C@@H]1c1ccccc1N=[N+]=[N-]` as the compound, how does the composite z-score read?
The composite z-score was 0.977.

How did the composite z-score turn out when `CCCC=C(CCC)[C@@H](NC(=O)Cc1ccccc1)c1ccc(C(=O)OC)cc1` was run?
Its composite z-score is 0.714.

For `COc1ccc([Si](C)(C)[C@@H]2[C@@H](CCO)O[C@]3(C(=O)N(Cc4ccccc4)c4ccc(N5CCCCC5=O)cc43)[C@H]2C)cc1`, which composite z-score is on record?
The composite z-score was 0.734.

With `COc1ccc(CCNC(=O)[C@@H]2c3ccccc3C(=O)N(Cc3ccccc3)[C@H]2c2ccc(CO)cc2)cc1` as the compound, how does the composite z-score read?
The composite z-score was -0.279.

For `O=C(CS)NCCCCCNC(=O)[C@@H]1C[C@@H]2C(=O)N3CCC[C@H]3C(=O)N2[C@@H]1c1ccc(O)cc1`, which composite z-score is on record?
Its composite z-score is -0.174.

`COC(=O)[C@]1(Cc2ccccc2CN=[N+]=[N-])N=C(c2ccc(OCCCO)cc2)O[C@@H]1c1ccccc1` was tested. Which composite z-score did it give?
The composite z-score was 0.0713.

For `COc1ccc([Si](C)(C)[C@@H]2[C@@H](CC(=O)N(CCO)Cc3ccccc3)O[C@]3(C(=O)N(Cc4ccc(N5CCOC5=O)cc4)c4ccccc43)[C@H]2C)cc1`, which composite z-score is on record?
Its composite z-score is 0.631.

With `[N-]=[N+]=NCc1ccccc1C[C@]1(C(=O)NCCN2CCOCC2)N=C(c2ccc(OCCCO)cc2)O[C@H]1c1ccccc1` as the compound, how does the composite z-score read?
Its composite z-score is 1.01.

With `COC(=O)[C@H]1N=C(c2ccc(OCCCO)cc2)O[C@H]1c1ccccc1CN=[N+]=[N-]` as the compound, how does the composite z-score read?
Its composite z-score is 0.825.

These compounds were tested against Follistatin (Homo sapiens) (UniProt P19883) (assay: follistatin binders on small-molecule microarrays, primary screen, biochemical, small-molecule microarray, 635/667 nm fluorescence (AID 1132)). Conditions: FST binding, 635 nm fluorescence, higher = more signal.
Follistatin (Homo sapiens), sequence (P19883 whole entry, looked up): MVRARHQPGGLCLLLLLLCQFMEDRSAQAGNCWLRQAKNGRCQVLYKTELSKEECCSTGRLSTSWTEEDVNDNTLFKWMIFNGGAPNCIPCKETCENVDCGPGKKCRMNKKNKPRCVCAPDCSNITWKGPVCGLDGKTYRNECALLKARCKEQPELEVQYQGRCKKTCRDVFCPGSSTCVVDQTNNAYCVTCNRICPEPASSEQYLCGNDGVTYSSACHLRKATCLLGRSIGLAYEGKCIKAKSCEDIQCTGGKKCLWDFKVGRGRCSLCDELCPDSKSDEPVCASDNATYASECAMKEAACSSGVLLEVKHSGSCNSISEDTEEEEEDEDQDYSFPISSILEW

How did the composite z-score turn out when `CC(C)[Si](C#C[Si](C(C)C)(C(C)C)C(C)C)(O[C@H](C)c1cn(Cc2cccc(Cl)c2)nn1)C(C)C` was run?
Its composite z-score is 0.396.

How did the composite z-score turn out when `CC(C)(C)OC(=O)CC[C@]1(C(=O)N2CCCCC2)N=C(c2ccc(OCCCO)cc2)O[C@H]1c1ccccc1CN=[N+]=[N-]` was run?
Its composite z-score is 1.4.

How did the composite z-score turn out when `CCOC(=O)C[C@H]1[C@H](OC(=O)Cc2ccc3c(c2)OCO3)[C@@H](NC(=O)c2ccccc2)c2cc(OCCCO)ccc2N1C(=O)c1ccc2ccccc2n1` was run?
The composite z-score was 0.166.

Which composite z-score does the source give for `CC(C)CCC[C@@H](C)[C@H]1CC[C@@]2(C)C3=C(CC[C@]12C)[C@@]1(C)CC[C@H](OC(=O)c2ccc(N)cc2)C(C)(C)C1CC3` (some centres undefined) here?
Its composite z-score is 0.552.

For `C=CCC(OC(C)=O)[C@@H]1[C@@H](N(Cc2cccc3ccccc23)C(=O)c2ccc(C)cc2)c2cc(OCCCO)ccc2N1C(=O)c1ccc2ccccc2c1` (some centres undefined), which composite z-score is on record?
Its composite z-score is 0.672.

For `COC(=O)C(CC#Cc1ccc2c(c1)[C@]1(C(=O)N2)[C@H](c2ccccc2OCCO)N2[C@H](c3ccccc3)[C@H](c3ccccc3)OC(=O)[C@H]2[C@@H]1C(=O)Nc1nc2ccccc2s1)C(=O)OC`, which composite z-score is on record?
Its composite z-score is 1.11.

For `C=CCOC(=O)[C@@H]1[C@H]2C(=O)O[C@H](c3ccccc3)[C@H](c3ccccc3)N2[C@H](c2ccc(OCCOC(=O)[C@@H]3C[C@@H]4C(=O)N5CCC[C@H]5C(=O)N4[C@@H]3c3cccc(OCCO)c3)cc2)[C@@]12C(=O)Nc1ccc(I)cc12`, which composite z-score is on record?
Its composite z-score is 1.43.

Which composite z-score does the source give for `COc1ccc(C(=O)Nc2ccc(CN3C(=O)[C@]4(O[C@H](CCn5cc([C@H](O)c6ccccc6)nn5)[C@@H]([Si](C)(C)c5ccc(OC)cc5)[C@@H]4C)c4ccccc43)cc2)cc1` here?
Its composite z-score is 0.971.

`CN(C)C(=O)[C@@]1(CCC(=O)OC(C)(C)C)N=C(c2ccc(OCCCO)cc2)O[C@H]1c1ccccc1N=[N+]=[N-]` was tested. Which composite z-score did it give?
The composite z-score was 1.45.

For `COCCOC(=O)N1C(=O)[C@@]2(c3cc(C#CCCO)ccc31)[C@H](C(=O)NC[C@H](O)c1ccccc1)[C@H]1C(=O)O[C@H](c3ccccc3)[C@H](c3ccccc3)N1[C@@H]2c1ccccc1OCCO`, which composite z-score is on record?
The composite z-score was 1.28.

Which composite z-score does the source give for `COc1ccc([Si](C)(C)[C@H]2[C@H](CCO)O[C@@]3(C(=O)N(Cc4cccc(N5CCOC5=O)c4)c4ccccc43)[C@@H]2C)cc1` here?
The composite z-score was 0.433.

`CN(C)CCCC[C@@H]1NC(=O)[C@H]2C[C@@H](C(=O)NCCCCCCNC(=O)CS)[C@@H](c3ccc(O)cc3)N2C1=O` was tested. Which composite z-score did it give?
The composite z-score was 1.32.

How did the composite z-score turn out when `CC(C)=CCCC(C)=CC(O)C1C=CC2C(=O)N(c3ccccc3)C(=O)C2N1Nc1ccc([N+](=O)[O-])cc1` (centres undefined) was run?
Its composite z-score is 1.03.

With `COC(=O)[C@@]1(Cc2ccc(OC)cc2)[C@H]2c3cc(C(=O)N(C)C)n(Cc4cc(F)c(F)c(F)c4)c3C[C@H]2CN1C(=O)c1ccccc1` as the compound, how does the composite z-score read?
The composite z-score was 0.761.

How did the composite z-score turn out when `COCCOC(=O)N1C(=O)[C@@]2(c3cc(C#CCC(C(=O)OC)C(=O)OC)ccc31)[C@H](C(=O)N1CCCCCCC1)[C@H]1C(=O)O[C@H](c3ccccc3)[C@H](c3ccccc3)N1[C@@H]2c1ccc(O)cc1` was run?
Its composite z-score is 1.07.

For `[N-]=[N+]=Nc1ccccc1[C@H]1OC(c2ccc(OCCCO)cc2)=N[C@@]1(Cc1ccccc1)C(=O)NCc1ccccc1`, which composite z-score is on record?
The composite z-score was 1.15.

With `COC(=O)C(CC#Cc1ccc2c(c1)[C@]1(C(=O)N2)[C@H](c2ccc(O)cc2)N2[C@H](c3ccccc3)[C@H](c3ccccc3)OC(=O)[C@H]2[C@@H]1C(N)=O)C(=O)OC` as the compound, how does the composite z-score read?
Its composite z-score is -2.01.

For `C=CCNC(=O)[C@H]1[C@@H]2C(=O)O[C@@H](c3ccccc3)[C@@H](c3ccccc3)N2[C@@H](c2ccc(OCCO)cc2)[C@]12C(=O)N(C(=O)OCCOC)c1ccc(C#CC3=CCCCC3)cc12`, which composite z-score is on record?
Its composite z-score is 1.17.

`COC(=O)[C@@]1(Cc2ccccc2)[C@H]2c3cc(C(=O)N(C)C)n(Cc4ccccn4)c3C[C@H]2CN1C(=O)c1ccccc1` was tested. Which composite z-score did it give?
Its composite z-score is -0.226.

How did the composite z-score turn out when `O=C(Nc1cc(Br)ccc1C(=O)NCc1cccc(O)c1)c1ccccc1` was run?
Its composite z-score is 0.0635.

Which composite z-score does the source give for `NCCCCCCNC(=O)[C@H]1C[C@H]2C(=O)N3CCC[C@H]3C(=O)N2[C@H]1c1ccc(O)cc1` here?
Its composite z-score is 1.36.

For `C#CCNS(=O)(=O)N(C)C`, which composite z-score is on record?
The composite z-score was 0.103.

For `CCCC=C(CCC)[C@@H](NS(=O)(=O)CC)c1ccccc1`, which composite z-score is on record?
Its composite z-score is 0.322.

How did the composite z-score turn out when `CN(C)CCCCCCNC(=O)[C@@H]1C[C@@H]2C(=O)NCC(=O)N2[C@@H]1c1ccc(O)cc1` was run?
Its composite z-score is 1.42.

With `NC(=O)NCC#Cc1ccc2c(c1)[C@]1(C(=O)N2)[C@H](c2ccc(O)cc2)N2[C@H](c3ccccc3)[C@H](c3ccccc3)OC(=O)[C@H]2[C@@H]1C(N)=O` as the compound, how does the composite z-score read?
The composite z-score was -0.0645.

`COCCCNC(=O)[C@@]1(C)c2ccccc2C(=O)N(c2ccc(C)cn2)[C@H]1c1ccc(CO)cc1` was tested. Which composite z-score did it give?
The composite z-score was -0.0423.

For `COCCCNC(=O)[C@]1(Cc2ccccc2)N=C(c2ccc(OCCCO)cc2)O[C@@H]1c1ccccc1N=[N+]=[N-]`, which composite z-score is on record?
The composite z-score was 1.25.

Which composite z-score does the source give for `CCCC=C(CCC)[C@@H](NC(=O)Cc1ccccc1)c1ccc(C(=O)OC)cc1` here?
The composite z-score was 0.28.

With `COc1ccc([Si](C)(C)[C@@H]2[C@@H](CCO)O[C@]3(C(=O)N(Cc4ccccc4)c4ccc(N5CCCCC5=O)cc43)[C@H]2C)cc1` as the compound, how does the composite z-score read?
Its composite z-score is 1.13.

For `COc1ccc(CCNC(=O)[C@@H]2c3ccccc3C(=O)N(Cc3ccccc3)[C@H]2c2ccc(CO)cc2)cc1`, which composite z-score is on record?
Its composite z-score is 0.987.

How did the composite z-score turn out when `O=C(CS)NCCCCCNC(=O)[C@@H]1C[C@@H]2C(=O)N3CCC[C@H]3C(=O)N2[C@@H]1c1ccc(O)cc1` was run?
Its composite z-score is 1.26.

For `COC(=O)[C@]1(Cc2ccccc2CN=[N+]=[N-])N=C(c2ccc(OCCCO)cc2)O[C@@H]1c1ccccc1`, which composite z-score is on record?
Its composite z-score is -0.562.

`COc1ccc([Si](C)(C)[C@@H]2[C@@H](CC(=O)N(CCO)Cc3ccccc3)O[C@]3(C(=O)N(Cc4ccc(N5CCOC5=O)cc4)c4ccccc43)[C@H]2C)cc1` was tested. Which composite z-score did it give?
The composite z-score was 1.17.

How did the composite z-score turn out when `[N-]=[N+]=NCc1ccccc1C[C@]1(C(=O)NCCN2CCOCC2)N=C(c2ccc(OCCCO)cc2)O[C@H]1c1ccccc1` was run?
Its composite z-score is 1.39.

With `COC(=O)[C@H]1N=C(c2ccc(OCCCO)cc2)O[C@H]1c1ccccc1CN=[N+]=[N-]` as the compound, how does the composite z-score read?
Its composite z-score is 0.107.
